As usually defined, the AC50 is the concentration at which the activity in the assay is half-maximal.

Where “and” joins values, the source holds several entries; their conditions need not be identical. Equal values may be shown once. Inconclusive results are not listed. A structure can be active in one record and inactive in another. Calls of active or inactive are those of the source. How the source made its calls: active means hit-call score of the fitted dose curve at least 0.9, where 1 is the maximum; inconclusive means response in the unintended direction; inactive means score below 0.9.

Test [1] has as its system chicken Androgen Receptor (AR), gene 422165. Description: ATG_chAR_XSP1: Attagene TRANS-FACTORIAL Multi-Species (XSP1) HepG2 Assay for chicken Androgen Receptor (AR) (AID 2283768). In outline:
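Reporter mRNA read by RT-PCR with fluorescent labelling and capillary electrophoresis 24 h after chemical dosing of transiently transfected HepG2 cells. Chicken AR-Gal4 chimera, partially stimulated with 3 nM 6-alpha-fluorotestosterone; activity fitted upward relative to DMSO.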

For test [2], the system named is frog Estrogen Receptor (ESR2), gene 100174814. Description: ATG_frER2_XSP1: Attagene TRANS-FACTORIAL Multi-Species (XSP1) HepG2 Assay for frog Estrogen Receptor (ESR2) (AID 2283774). In outline: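 HepG2, transient MRTU transfection (GAL4-UAS reporters, exogenous NR-Gal4 chimeras); 24 h compound exposure; 3 nM 6α-fluorotestosterone co-added; total RNA → RT-PCR → 6-FAM primer extension → HpaI → CE. Positive direction vs DMSO.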

The nature of test [3]: ACEA_AR_agonist_AUC_viability: ACEA Biosciences xCELLigence Real-Time Cell Analysis on Androgen Receptor Agonism for Viability (AID 2283775).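 On AC50: viability read 80 hours after compound addition.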 In outline:
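Viability endpoint from xCELLigence impedance in 22Rv1 prostate cells at 80 h. Eight-point series, 100 uM maximum final.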

Test [4] in a line: ACEA_AR_antagonist_AUC_viability: ACEA Biosciences xCELLigence Real-Time Cell Analysis on Androgen Receptor Antagonism for Viability (AID 2283776).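 Further: 22Rv1 human prostate cancer cells growing on impedance electrode plates; hits lower the growth signal relative to DMSO meaning cytotoxicity.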 In outline: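 Impedance read-out (RT-CES): area under growth curve at 80 h post-dose, loss of signal scored vs DMSO baseline. 22Rv1 cells; 8-pt 1:4 series, top 100 uM final, ≤0.5% DMSO; biological duplicate.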
The target of test [5] is Estrogen receptor (Homo sapiens) (UniProt P03372). The experiment in a line: ATG_hERa_XSP1: Attagene TRANS-FACTORIAL Multi-Species (XSP1) HepG2 Assay for human Estrogen Receptor (ESR1) (AID 2283780). The method in brief:
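Reporter transcripts from multiplexed GAL4-UAS units driven by NR-Gal4 chimeras in transiently transfected HepG2 were measured by RT-PCR with capillary electrophoresis 24 h post-dose, with 3 nM 6-alpha-fluorotestosterone present; gain-of-signal relative to DMSO.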

Test [6] has as its system turtle Estrogen Receptor (ESR1), gene 101933533. The experiment in a line: ATG_trERa_XSP1: Attagene TRANS-FACTORIAL Multi-Species (XSP1) HepG2 Assay for turtle Estrogen Receptor (ESR1) (AID 2283781). In outline: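 Transfect HepG2 with reporter units → dose chemical 24 h (medium has 3 nM 6-alpha-fluorotestosterone) → isolate RNA, RT-PCR → FAM primer extension, HpaI digest → capillary electrophoresis; gain of signal vs DMSO.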

The target in test [7] is AR (gene 367) (UniProt P10275). Description: ACEA_AR_agonist_80hr: ACEA Biosciences xCELLigence Real-Time Cell Analysis on Androgen Receptor Agonism for Proliferation (AID 2283783).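 Further: hits increase impedance growth signal above DMSO baseline.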 In outline:
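Impedance (RT-CES) growth signal at 80 h post-dose; 22Rv1 cells, 8-pt 1:4 series, top 100 uM final, DMSO ≤0.5%; duplicate plates; gain-of-signal fit relative to DMSO baseline.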

Test [8] in a line: STM_H9_NormalizedViability: Cytotoxicity Assessment at 120 hours in the Stemina devTOX quickPredict H9 human embryonic stem cell (hESC)-based Assay (AID 2283784). The method in brief: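 CellTiter-Fluor RFU, background-subtracted, expressed relative to 0.1% DMSO neutral control by plate. Pluripotent H9 cells; treatment with daily re-dosing. Plates carried 1uM methotrexate (positive) and 5 nM methotrexate (negative) references.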

The target in test [9] is human Androgen Receptor (AR), AR (gene 367) (UniProt P10275). Description: ATG_hAR_XSP1: Attagene TRANS-FACTORIAL Multi-Species (XSP1) HepG2 Assay for human Androgen Receptor (AR) (AID 2283785). As to the method:
ATG_XSP1_multi-species_TRANS is a cell-based, multiplexed assay created by modifying the existing Attagene TRANS-FACTORIAL system to include a panel of nuclear receptors from some or all the following species: human (Homo sapiens), mouse (Mus musculus), frog (Xenopus laevis), zebrafish (Danio rerio), chicken (Gallus gallus), and turtle (Chrysemys picta). The ECOTOX-FACTORIAL format uses HepG2, a human liver cell line, with measurements taken at 24 hours after chemical dosing in a 24-well plate. Xsp1 included 3 nM 6-alpha-fluorotestosterone to partially stimulate the androgen receptor.ATG_hAR_XSP1 is one of 29 assay components measured or calculated from the ATG_XSP1_multi-species_TRANS assay. It is designed to make measurements of mRNA induction, a form of inducible reporter, as detected with fluorescence intensity signals by Reverse transcription polymerase chain reaction (RT-PCR) and Capillary electrophoresis technology.The assay endpoint ATG_hAR_XSP1 was analyzed in the positive analysis fitting direction relative to DMSO as the negative control and baseline of activity. […] Furthermore, this assay endpoint can be referred to as a primary readout, because this assay has produced multiple assay endpoints where this one serves a reporter gene function. […]

In test [10] the target is AR (gene 367) (UniProt P10275). Description: ACEA_AR_antagonist_80hr: ACEA Biosciences xCELLigence Real-Time Cell Analysis on Androgen Receptor Antagonism for Proliferation (AID 2283787).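 Further: 22Rv1 human prostate cancer cells with growth followed by electrical impedance; hits lower the impedance growth signal relative to DMSO.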 In outline:
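Measures real-time proliferation of 22Rv1 prostate cancer cells by electrode impedance at 80 hours after dosing. Test articles ran at eight concentrations (1:4 steps, top 100 uM final) in biological duplicate.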

For test [11], the target named is Luciferin 4-monooxygenase (Photinus pyralis) (UniProt P08659). The experiment in a line: CCTE_Simmons_QuantiLum_inhib_2: CCTE's Firefly Luciferase Inhibition Assay, Simmons Lab (AID 2283767). In outline: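 Cell-free QuantiLum luciferase, 5 ng/well; compounds 5 nM–87.5 uM final, 8 conc, 0.5% DMSO; 30 min, 37C, dark. Detection reagent (150 uM D-luciferin, 147 uM dATP, CoA, DTT, pH 7.8 final) injected per well, kinetic luminescence. Triplicate biological replicates.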

Test [12] deals with zebrafish Androgen Receptor (AR), gene 100005148. Description: ATG_zfAR_XSP1: Attagene TRANS-FACTORIAL Multi-Species (XSP1) HepG2 Assay for zebrafish Androgen Receptor (AR) (AID 2283771). In outline:
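Gain-of-signal versus DMSO was measured as reporter transcripts quantified by RT-PCR, fluorescent labelling and capillary electrophoresis after 24 h chemical exposure. The cells were HepG2 expressing a chimeric zebrafish AR-GAL4, co-stimulated with 3 nM 6-alpha-fluorotestosterone.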

The target of test [13] is zebrafish Estrogen Receptor (ESR1), esr1 (gene 259252) (UniProt P57717). The experiment in a line: ATG_zfER1_XSP1: Attagene TRANS-FACTORIAL Multi-Species (XSP1) HepG2 Assay for zebrafish Estrogen Receptor (ESR1) (AID 2283772). The method in brief: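 Transfect HepG2 with GAL4-UAS multi-reporter constructs; treat 24 h (medium carries 3 nM 6-alpha-fluorotestosterone); extract RNA, reverse-transcribe, PCR-amplify, FAM-label, digest with HpaI; resolve by capillary electrophoresis and compare against DMSO baseline.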

Test [14] has as its system zebrafish Estrogen Receptor (ESR2B), gene 317733. Description: ATG_zfER2b_XSP1: Attagene TRANS-FACTORIAL Multi-Species (XSP1) HepG2 Assay for zebrafish Estrogen Receptor (ESR2B) (AID 2283773). In outline: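 Multiplexed TRANS format in transfected HepG2 liver cells, chimeric NR-Gal4 from zebrafish ESR2B. 24 h dosing; medium contains 3 nM 6-alpha-fluorotestosterone. mRNA induction by RT-PCR/CE, positive direction vs DMSO.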

For test [15], the system named is zebrafish Estrogen Receptor (ESR2A), gene 317734. The experiment in a line: ATG_zfER2a_XSP1: Attagene TRANS-FACTORIAL Multi-Species (XSP1) HepG2 Assay for zebrafish Estrogen Receptor (ESR2A) (AID 2283778). In outline: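 Transient transfection of HepG2 (human liver) with MRTU constructs; chemical dosing for 24 h; medium contained 3 nM 6-alpha-fluorotestosterone to partly stimulate AR. RT-PCR/CE fluorescence of reporter transcripts; positive direction vs DMSO.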

Test [16] is described as follows: ACEA_ER_AUC_viability: ACEA Biosciences xCELLigence Real-Time Cell Analysis on Estrogen Receptor Agonism for Viability (AID 2283782).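 Further: hit means loss of impedance signal meaning reduced cell growth or viability.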 In outline:
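Read-out: real-time electrical impedance (RT-CES) area under curve, loss of signal taken as reduced viability, normalized to DMSO baseline. T-47D cells, charcoal-stripped serum medium, compounds up to 100 uM final, continuous exposure, 80 h.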

For test [17], the system named is turtle Androgen Receptor (AR), gene 101947425. The experiment in a line: ATG_trAR_XSP1: Attagene TRANS-FACTORIAL Multi-Species (XSP1) HepG2 Assay for turtle Androgen Receptor (AR) (AID 2283786). The method in brief:
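Partial androgen stimulation is provided by 3 nM 6-alpha-fluorotestosterone in a multi-species trans-factorial panel expressing a turtle AR–GAL4 fusion in HepG2. After 24 h, reporter mRNA is measured by RT-PCR and capillary electrophoresis and fitted upward against DMSO.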

Luciferin 4-monooxygenase (Photinus pyralis), sequence (P08659 whole entry, looked up): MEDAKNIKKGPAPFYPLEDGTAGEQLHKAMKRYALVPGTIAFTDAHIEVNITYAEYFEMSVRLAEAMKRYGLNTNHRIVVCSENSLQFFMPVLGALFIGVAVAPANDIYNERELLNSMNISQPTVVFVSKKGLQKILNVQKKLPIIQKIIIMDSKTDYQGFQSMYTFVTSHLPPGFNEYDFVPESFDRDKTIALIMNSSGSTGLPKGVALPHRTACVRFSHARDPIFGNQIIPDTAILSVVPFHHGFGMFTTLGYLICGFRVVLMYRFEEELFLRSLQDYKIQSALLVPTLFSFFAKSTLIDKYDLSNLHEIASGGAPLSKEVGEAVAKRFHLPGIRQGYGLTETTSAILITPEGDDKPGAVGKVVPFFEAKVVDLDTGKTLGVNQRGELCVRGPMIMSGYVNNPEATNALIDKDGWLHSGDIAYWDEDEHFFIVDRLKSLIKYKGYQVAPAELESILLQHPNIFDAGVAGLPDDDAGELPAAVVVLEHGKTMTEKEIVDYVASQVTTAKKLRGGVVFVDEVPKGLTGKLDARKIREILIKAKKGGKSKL
Estrogen receptor (Homo sapiens), sequence (P03372 whole entry, looked up, the tested form may be a part): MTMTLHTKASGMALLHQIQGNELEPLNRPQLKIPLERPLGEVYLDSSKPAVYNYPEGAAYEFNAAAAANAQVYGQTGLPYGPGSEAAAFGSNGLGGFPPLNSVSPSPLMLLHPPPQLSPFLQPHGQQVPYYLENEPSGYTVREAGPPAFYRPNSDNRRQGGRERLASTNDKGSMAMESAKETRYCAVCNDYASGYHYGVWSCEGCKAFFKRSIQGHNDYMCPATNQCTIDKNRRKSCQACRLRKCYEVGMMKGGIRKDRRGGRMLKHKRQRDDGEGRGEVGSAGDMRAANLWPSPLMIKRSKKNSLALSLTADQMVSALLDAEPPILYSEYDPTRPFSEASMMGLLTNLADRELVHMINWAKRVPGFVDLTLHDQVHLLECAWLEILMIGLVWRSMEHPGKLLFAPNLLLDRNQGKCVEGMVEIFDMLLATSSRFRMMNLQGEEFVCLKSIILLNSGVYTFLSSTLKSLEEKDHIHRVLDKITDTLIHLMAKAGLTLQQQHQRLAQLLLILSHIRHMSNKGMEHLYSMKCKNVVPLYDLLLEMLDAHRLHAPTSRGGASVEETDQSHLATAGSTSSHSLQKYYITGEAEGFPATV
zebrafish Estrogen Receptor (ESR1), esr1 (gene 259252), sequence (P57717 whole entry, looked up, the tested form may be a part): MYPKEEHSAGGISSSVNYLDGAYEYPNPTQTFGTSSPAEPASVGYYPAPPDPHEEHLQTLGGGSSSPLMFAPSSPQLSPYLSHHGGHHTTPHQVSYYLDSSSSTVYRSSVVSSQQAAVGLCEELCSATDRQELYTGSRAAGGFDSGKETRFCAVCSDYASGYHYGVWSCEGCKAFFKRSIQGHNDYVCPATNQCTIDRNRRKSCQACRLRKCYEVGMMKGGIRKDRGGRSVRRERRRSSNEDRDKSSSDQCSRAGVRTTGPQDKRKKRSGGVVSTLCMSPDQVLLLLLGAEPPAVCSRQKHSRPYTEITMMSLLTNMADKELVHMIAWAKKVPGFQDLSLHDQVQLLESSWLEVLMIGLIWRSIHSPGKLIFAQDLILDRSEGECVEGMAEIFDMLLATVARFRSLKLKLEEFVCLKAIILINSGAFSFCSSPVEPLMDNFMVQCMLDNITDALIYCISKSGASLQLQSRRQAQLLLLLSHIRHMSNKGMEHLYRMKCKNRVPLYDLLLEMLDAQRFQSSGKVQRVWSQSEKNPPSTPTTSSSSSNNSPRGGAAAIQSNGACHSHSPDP
AR (gene 367), sequence (P10275 whole entry, looked up): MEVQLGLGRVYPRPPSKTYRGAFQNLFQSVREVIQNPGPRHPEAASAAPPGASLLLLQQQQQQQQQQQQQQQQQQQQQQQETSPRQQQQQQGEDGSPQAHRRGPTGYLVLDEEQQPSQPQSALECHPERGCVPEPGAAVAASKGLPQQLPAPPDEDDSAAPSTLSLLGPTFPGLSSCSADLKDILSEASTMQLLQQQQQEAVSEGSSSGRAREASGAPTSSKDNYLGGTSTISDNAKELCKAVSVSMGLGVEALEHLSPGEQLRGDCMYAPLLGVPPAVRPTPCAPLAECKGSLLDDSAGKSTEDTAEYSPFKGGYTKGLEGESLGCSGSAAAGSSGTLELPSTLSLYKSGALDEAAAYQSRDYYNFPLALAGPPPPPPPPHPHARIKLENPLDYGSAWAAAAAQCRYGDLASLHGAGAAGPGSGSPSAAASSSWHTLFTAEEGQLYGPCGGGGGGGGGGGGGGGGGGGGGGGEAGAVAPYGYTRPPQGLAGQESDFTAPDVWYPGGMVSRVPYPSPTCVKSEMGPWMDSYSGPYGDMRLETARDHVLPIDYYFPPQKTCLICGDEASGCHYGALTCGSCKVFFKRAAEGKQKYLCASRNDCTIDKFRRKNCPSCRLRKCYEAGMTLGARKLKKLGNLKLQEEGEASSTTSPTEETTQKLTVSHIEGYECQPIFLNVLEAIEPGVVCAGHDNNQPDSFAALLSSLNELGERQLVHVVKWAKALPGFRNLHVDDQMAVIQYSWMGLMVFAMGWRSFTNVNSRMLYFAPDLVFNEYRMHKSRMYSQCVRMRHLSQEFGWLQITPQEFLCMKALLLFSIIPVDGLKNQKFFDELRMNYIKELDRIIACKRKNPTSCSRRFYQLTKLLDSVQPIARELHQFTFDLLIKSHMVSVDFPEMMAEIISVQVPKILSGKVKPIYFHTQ
human Androgen Receptor (AR), AR (gene 367), sequence (P10275 whole entry, looked up): as above

In the case of `CO/C=C(/C(=O)OC)c1ccccc1Oc1cc(Oc2ccccc2C#N)ncn1`, the call in test [1], in [2], in test [5], in [6], in test [7] and in test [8] was inactive. Moreover, in test [9], the result was inactive. Further, the AC50 was 46.7 µM (active) in [3], 45.3 µM (active) in test [4] and 61.2 µM (active) in test [10].
With `CCCN(CCC)c1c([N+](=O)[O-])cc(S(N)(=O)=O)cc1[N+](=O)[O-]`, the outcome in test [11], in [12], in test [13], in test [16] and in test [17] was inactive. Also, the AC50 in test [1] was 59.5 µM (active); in [14], 14.2 µM (active); in test [2] it was 11.2 µM (active); in test [15], 33.4 µM (active); in test [5], 13.2 µM (active); in test [6] it was 33.4 µM (active). The AC50 in test [16] was 24 µM (active) and 82.5 µM (active) and 21.4 µM (active).
`CNC(=S)S`: the compound was called inactive in [11], in test [3], in test [4] and in test [16].
Take `COC(=O)N(OC)c1ccccc1COc1ccn(-c2ccc(Cl)cc2)n1`: the compound was classed as inactive in test [1], in test [13], in test [14], in test [2], in [15] and in test [5]. Moreover, in test [6], the call was inactive. The concentration at half-maximal activity (AC50) in test [3] was 25.9 µM (active); in test [4], 26.8 µM (active); in test [16], 92.3 µM (active); in test [8], 500 nM (active).
`COP(N)(=O)SC` (stereo not given): the call in test [11], in test [3] and in [4] was inactive.

The values above are taken from PubChem BioAssay (EPA / NIEHS).
